{"source": "PubChem BioAssay (NCATS)", "note": "Where “and” joins values, the source holds several entries; their conditions need not be identical. Equal entries are not always repeated. Records with an inconclusive call do not appear. A number with no mark means an inactive call. Calls of active or inactive are those of the source. Calls come from the whole dose curve; as a rule, active = well fitted activation curve with a large enough effect; inconclusive = small, poorly fitted or top-dose-only effect; inactive = no such curve, though single readings can be large or run the other way. Potency is the fitted concentration of half-maximal effect.", "data": [{"target": "Cellular tumor antigen p53 (Homo sapiens) (UniProt P04637)", "sequence (P04637 whole entry, looked up)": "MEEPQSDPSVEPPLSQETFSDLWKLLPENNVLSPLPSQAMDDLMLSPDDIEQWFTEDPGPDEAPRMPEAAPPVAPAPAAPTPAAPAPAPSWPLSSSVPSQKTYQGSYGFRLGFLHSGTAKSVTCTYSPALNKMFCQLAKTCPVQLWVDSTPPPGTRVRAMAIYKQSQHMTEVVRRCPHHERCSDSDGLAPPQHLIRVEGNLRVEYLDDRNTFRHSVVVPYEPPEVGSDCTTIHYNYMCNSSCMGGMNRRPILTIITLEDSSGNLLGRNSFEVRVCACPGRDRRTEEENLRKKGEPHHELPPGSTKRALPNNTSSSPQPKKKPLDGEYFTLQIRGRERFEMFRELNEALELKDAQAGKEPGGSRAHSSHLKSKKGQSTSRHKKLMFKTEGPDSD", "test": "Primary qHTS for small molecule compounds that upregulate eGFP-tagged delta133p53alpha (in N-terminal) cells. (AID 2060322); note: nearly all actives have a fitted effect of over 75% in size;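 for activation: series mostly up to about 56 µM; 0% = DMSO vehicle and 100% = reference activator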", "details": "NCI-H358 eGFP-delta133p53alpha fluorescence, 24 h; activation: hits give high values", "procedure,_shortened": "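NCI-H358 cells pre-induced 24 h with 10 ng/ml doxycycline to express N-terminal eGFP-delta133p53alpha, then dosed 24 h at 37C without doxycycline; fixed, Hoechst-stained, GFP intensity by laser scanning cytometry, normalized to DMSO (0%) and 57.5 uM 5-azacytidine (100%).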", "units": {"activation": "%"}, "values": [{"smiles": "C[C@H]1CCCC=CC2C[C@H](O)C[C@@H]2[C@H](O)C=CC(=O)O1", "note": "(stereo not given in full)", "activation": 23.5}, {"smiles": "Cc1c(Cl)c(=O)oc2cc(OP(=O)(OCCCl)OCCCl)ccc12", "activation": -15.9}, {"smiles": "c1cc2c(c(N3CCNCC3)c1)OCCO2", "activation": -12.6}, {"smiles": "COc1cc(CC(C)N)cc2c1OCO2", "note": "(stereo not given)", "activation": 6.21}, {"smiles": "Sc1ccccc1Cl", "activation": -0.837}, {"smiles": "CC1OC(C)OC(C)O1", "note": "(stereo not given)", "activation": 6.21}, {"smiles": "COc1cc(N)c(Cl)cc1C(=O)NC1CN2CCC1CC2", "note": "(stereo not given)", "activation": 10.7}, {"smiles": "CNC(C)Cc1ccc2c(c1)OCO2", "note": "(stereo not given)", "activation": 17.5}, {"smiles": "O=C1c2ccccc2C(=O)C1C(=O)C(c1ccccc1)c1ccccc1", "activation": 24.3}, {"smiles": "Oc1ccc(Cl)cc1Cc1ccccc1", "Potency": "45.5 µM (active) and 24.6 µM (active)"}, {"smiles": "CC(C)(C)C(O)C(Oc1ccc(Cl)cc1)n1cncn1", "note": "(stereo not given)", "activation": 10.7}, {"smiles": "OCCCBr", "activation": -36.8}, {"smiles": "CCN(CC)CCOC(=O)C(O)(c1ccccc1)c1ccccc1", "activation": 20.9}, {"smiles": "O=C1CCC[C@@H]2[C@H]3CCCN4CCC[C@@H](CN12)[C@@H]34", "activation": 30.7}, {"smiles": "Nc1ccccc1", "activation": -8.47}, {"smiles": "[N-]=[N+]=CC(=O)OC[C@H](N)C(=O)O", "activation": 5.02}, {"smiles": "Nc1ccc([N+](=O)[O-])cc1", "activation": 28.8}, {"smiles": "COc1ccc2[nH]cc(CCN(C(C)C)C(C)C)c2c1", "activation": 23.2}, {"smiles": "OCCOc1ccccc1", "activation": -20.9}, {"smiles": "C[C@]12COC(=O)C[C@@H]1CC[C@@H]1[C@H]2CC[C@@]2(C)[C@H]1CC[C@]2(C)O", "activation": -15.3}, {"smiles": "CC(C)Oc1cccc(NC(=O)c2ccccc2C(F)(F)F)c1", "activation": -17.6}, {"smiles": "O=C(O)COc1ccccc1", "activation": -28.8}, {"smiles": "CCN(CC)Cc1nccn1-c1ccc([N+](=O)[O-])cc1C(=O)c1ccccc1Cl", "activation": -4.18}, {"smiles": "Nc1ccc(Cl)cc1N", "Potency": "22.4 µM (active)"}, {"smiles": "CN(C)CCc1c[nH]c2cccc(O)c12", "activation": 15.3}, {"smiles": "CC(O)CN1CCN(CC(=O)[O-])CCN(CC(=O)[O-])CCN(CC(=O)[O-])CC1.[Gd+3]", "note": "(stereo not given)", "activation": -12.6}, {"smiles": "CCc1ccc(C2CCNCC2)cc1", "activation": 20.9}, {"smiles": "ClCCN1CCCC1", "activation": 4.18}, {"smiles": "CC(=O)Nc1cc([As](=O)(O)O)ccc1O", "activation": -10.9}, {"smiles": "COc1cc(C[C@@H](C)N)c(OC)cc1Br", "activation": -17.5}, {"smiles": "CCOC(=O)C(c1c(O)c2ccccc2oc1=O)c1c(O)c2ccccc2oc1=O", "activation": -3.95}, {"smiles": "COc1ccc(CC2NCCc3cc(OC)c(OC)cc32)cc1OC", "note": "(stereo not given)", "activation": -6.46}, {"smiles": "C[C@]12CC[C@H]3[C@@H](CCC4=CC(=O)CC[C@@H]43)[C@@H]1CC[C@@H]2OC(=O)CCC1CCCCC1", "activation": -13}, {"smiles": "CC(=O)C1CCOC1=O", "note": "(stereo not given)", "activation": -9.21}, {"smiles": "CC1NCCOC1c1ccccc1", "note": "(stereo not given)", "activation": 9.6}, {"smiles": "C[C@H]1CNCCc2ccc(Cl)cc21", "activation": -8.37}, {"smiles": "CC1=C2[C@H]3OC(=O)[C@@H](C)[C@@H]3CC[C@@]2(C)C=CC1=O", "activation": 11.7}, {"smiles": "CC(C)(O)C(Cl)(Cl)Cl", "activation": -9.6}, {"smiles": "CCC1(CC)C(=O)C=CNC1=O", "activation": -17.5}, {"smiles": "COc1cc(CC#N)cc(OC)c1OC", "activation": 2.82}]}]}
